This is part of a sample that, as a whole, favours compounds with a hit. Of some 83,000 tested, about 20% had one in any assay.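 Single-concentration screen, 48 h exposure, 96-well plates. Endpoint: percent growth. Below 10 = active.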 Unmarked numbers belong to inactive results. Activity calls are given as the source filed them.

Holding throughout (experiment): NCI-60 one-dose screen, 48 h (100 = growth as untreated, 0 = no growth, -100 = all killed)
The subject of one experiment is HCT-15 colon. The settings on record: 10 µM unless noted.
In the next experiment the test system is SNB-75 CNS. To be noted: 10 µM unless noted.
The next experiment relates to SNB-19 CNS. The settings on record: 10 µM unless noted.
Another experiment deals with U251 CNS. To be noted: 10 µM unless noted.
The next experiment deals with PC-3 prostate. The settings on record: 10 µM unless noted.
The next experiment relates to SK-MEL-5 melanoma. To be noted: 10 µM unless noted.
The next experiment has as its system UACC-62 melanoma. To be noted: 10 µM unless noted.
The test system of the next experiment is LOX IMVI melanoma. The settings on record: 10 µM unless noted.
In a further experiment the test system is SK-MEL-28 melanoma. To be noted: 10 µM unless noted.
For the next experiment, the system named is EKVX NSCLC. To be noted: 10 µM unless noted.
Another experiment has as its system SN12C renal. To be noted: 10 µM unless noted.
The next experiment concerns UO-31 renal. To be noted: 10 µM unless noted.
In a further experiment the test system is TK-10 renal. To be noted: 10 µM unless noted.
Another experiment concerns ACHN renal. To be noted: 10 µM unless noted.
A further experiment concerns CAKI-1 renal. To be noted: 10 µM unless noted.
The next experiment relates to A498 renal. The settings on record: 10 µM unless noted.
Another experiment deals with CCRF-CEM leukemia. The settings on record: 10 µM unless noted.
For a further experiment, the system named is MOLT-4 leukemia. To be noted: 10 µM unless noted.
Another experiment has as its system SK-MEL-2 melanoma. To be noted: 10 µM.
The next experiment deals with HT29 colon. The settings on record: 10 µM unless noted.

In the case of `Cc1cc2c(F)c(Oc3ncnn4cc(OC[C@@H](C)OC(=O)[C@H](C)N)c(C)c34)ccc2[nH]1`, the growth in the experiment on HCT-15 colon was 38.6%; in the experiment on SNB-75 CNS it was 55.6%; in the experiment with SNB-19 CNS, 51.8%; in the experiment with U251 CNS it was 44.8%; in the experiment with PC-3 prostate it was 54.5%; in the experiment on SK-MEL-5 melanoma it was 42.6%. Moreover, the growth was 2.73% (active) in the experiment with UACC-62 melanoma; 26.5% in the experiment on LOX IMVI melanoma; 10.5% in the experiment on SK-MEL-28 melanoma; 61.2% in the experiment with EKVX NSCLC; 55.6% with SN12C renal; 36.3% with UO-31 renal. For the same molecule, the growth in the experiment with TK-10 renal is 35.6%; in the experiment on ACHN renal, 46.8%; with CAKI-1 renal it was 48.8%; in the experiment on A498 renal, 21.7%; in the experiment on CCRF-CEM leukemia, 45.4%; with MOLT-4 leukemia, 48.3%.

For `Cc1cc(N2CCCC2)nc(N(CCCNc2ccnc3cc(Cl)ccc23)Cc2ccc3c(c2)OCO3)n1`, the growth in the experiment with HCT-15 colon was 3.01% (active); in the experiment on SNB-75 CNS, 3.65% (active); in the experiment on SNB-19 CNS, 23.5%; with U251 CNS it was -9.48% (active); in the experiment with PC-3 prostate it was 20.7%; in the experiment on SK-MEL-5 melanoma, -96.8% (active). The growth in the experiment with UACC-62 melanoma is -32.9% (active); in the experiment on LOX IMVI melanoma it was -78.3% (active); in the experiment with SK-MEL-28 melanoma, -82% (active); in the experiment with SK-MEL-2 melanoma it was -50.7% (active); in the experiment on EKVX NSCLC, 35.9%; with SN12C renal, 29.3%. For the same molecule, the growth in the experiment on UO-31 renal was -24.5% (active); in the experiment on TK-10 renal, -12.6% (active); in the experiment with ACHN renal, -10.7% (active); in the experiment with A498 renal it was 13.6%; in the experiment with CCRF-CEM leukemia, 1% (active); in the experiment with MOLT-4 leukemia it was -15.4% (active).

Turning to `C#Cc1cccc(Nc2ncnc3cc4c(cc23)OCCOCCOCCO4)c1`, the growth in the experiment with HCT-15 colon was 68.8%; in the experiment with SNB-75 CNS it was 57.7%; in the experiment with SNB-19 CNS, 60.9%; in the experiment on PC-3 prostate, 57.3%; in the experiment on SK-MEL-5 melanoma it was 58.1%; with UACC-62 melanoma it was 32.9%. For the same molecule, the growth is 51% in the experiment with LOX IMVI melanoma; 57.6% in the experiment on SK-MEL-28 melanoma; 42.5% with EKVX NSCLC; 42% in the experiment with SN12C renal; 27.2% in the experiment on UO-31 renal; 7.84% (active) in the experiment on TK-10 renal. Moreover, the growth with CAKI-1 renal is 28.4%; with A498 renal, 24.1%; in the experiment with CCRF-CEM leukemia it was 73.3%; with MOLT-4 leukemia, 53.3%.

Take `CC(C)(C)CC(C)(C)Nc1c(-c2c(O)c3ccccc3oc2=O)nc2c(Cl)cc(C(F)(F)F)cn12`: the growth with HT29 colon is 105%; in the experiment with SNB-75 CNS, 85.7%; with SNB-19 CNS, 101%; with U251 CNS it was 101%; with PC-3 prostate it was 79.6%; in the experiment with SK-MEL-5 melanoma it was 97.8%. The growth in the experiment with UACC-62 melanoma was 93.4%; with LOX IMVI melanoma, 98.1%; in the experiment with SK-MEL-28 melanoma it was 113%; in the experiment with SK-MEL-2 melanoma, 102%; in the experiment on EKVX NSCLC, 97.3%; in the experiment with SN12C renal, 91.6%. The growth in the experiment on UO-31 renal is 70.7%; in the experiment on TK-10 renal it was 96.4%; with ACHN renal, 97.3%; with CAKI-1 renal, 87.6%; in the experiment with A498 renal it was 62%; in the experiment with CCRF-CEM leukemia, 89.1%.

In the case of `COc1ccc(-c2nc(N)ncc2Oc2ccccc2OC)c(O)c1`, the growth is 17.2% in the experiment with HCT-15 colon; 10.8% in the experiment with SNB-75 CNS; 41.5% with SNB-19 CNS; 30.6% in the experiment with U251 CNS; 31% in the experiment on PC-3 prostate; 25% in the experiment on SK-MEL-5 melanoma. Moreover, the growth is 51% in the experiment with UACC-62 melanoma; 34% with LOX IMVI melanoma; 63.1% in the experiment with SK-MEL-28 melanoma; 17.4% with SK-MEL-2 melanoma; 40.1% with EKVX NSCLC; 48.7% in the experiment on SN12C renal. Further, the growth was 46% with UO-31 renal; 55.9% with TK-10 renal; 43.5% in the experiment on ACHN renal; 34.3% in the experiment on A498 renal; 19.7% with CCRF-CEM leukemia; 26.9% in the experiment with MOLT-4 leukemia.

As to `O=C1C=CC2(NN=C(c3ccccc3)N2c2ccccc2)c2cccc(O)c21` (centres undefined), the growth in the experiment on HCT-15 colon is 16.8%; in the experiment on SNB-75 CNS it was 19.9%; in the experiment on SNB-19 CNS, 32%; in the experiment on U251 CNS it was 11.2%; in the experiment with PC-3 prostate it was 36%; in the experiment with SK-MEL-5 melanoma it was -91.5% (active). The growth with UACC-62 melanoma is -50.4% (active); in the experiment with LOX IMVI melanoma it was -5.86% (active); in the experiment on SK-MEL-28 melanoma it was 38.2%; in the experiment on EKVX NSCLC, 57.9%; in the experiment on SN12C renal, 7.23% (active); with UO-31 renal, 22.1%. Also, the growth in the experiment on TK-10 renal is 91.6%; in the experiment with ACHN renal, 55.2%; with CAKI-1 renal, 81.7%; with A498 renal, 103%; with CCRF-CEM leukemia it was 76.5%; in the experiment on MOLT-4 leukemia it was 71.7%.

For the molecule `Cc1c(NC(=O)OC[C@@H]2COCCN2)cn2ncnc(Nc3ccc4c(cnn4Cc4cccc(F)c4)c3)c12`, the growth in the experiment with HCT-15 colon is 4.13% (active); with SNB-75 CNS it was -70.7% (active); in the experiment on SNB-19 CNS it was 6.8% (active); in the experiment with U251 CNS, -6.22% (active); with PC-3 prostate it was 9.24% (active); in the experiment on SK-MEL-5 melanoma, -46.4% (active). The growth in the experiment with UACC-62 melanoma was -14.7% (active); in the experiment on LOX IMVI melanoma it was -11% (active); in the experiment on SK-MEL-28 melanoma, -10.1% (active); in the experiment on EKVX NSCLC it was 4.4% (active); in the experiment with SN12C renal it was 0.74% (active); in the experiment on UO-31 renal, -40.5% (active). The growth in the experiment on TK-10 renal is -7.43% (active); in the experiment with ACHN renal it was -0.373% (active); in the experiment on CAKI-1 renal it was -2.81% (active); in the experiment with A498 renal it was -68.8% (active); in the experiment on CCRF-CEM leukemia, 6.97% (active); in the experiment on MOLT-4 leukemia it was 1.8% (active).

Take `CNC(=O)c1cc(Oc2ccc(NC(=O)Nc3cc(C(C)(C)C)nn3-c3ccc4ncccc4c3)c(F)c2)ccn1`: the growth in the experiment on HCT-15 colon was -12.9% (active); with SNB-75 CNS, -94% (active); in the experiment with SNB-19 CNS, 1.45% (active); in the experiment with U251 CNS, -21.7% (active); in the experiment on PC-3 prostate, -23.6% (active); with SK-MEL-5 melanoma, -83.5% (active). Further, the growth with UACC-62 melanoma was -52% (active); in the experiment on LOX IMVI melanoma, -72.9% (active); in the experiment with SK-MEL-28 melanoma, -45.5% (active); in the experiment on EKVX NSCLC it was -16.9% (active); with SN12C renal, -10.3% (active); with UO-31 renal, -21.4% (active). The growth in the experiment on TK-10 renal was -35.5% (active); in the experiment on ACHN renal it was -20.6% (active); in the experiment on CAKI-1 renal, -24.9% (active); in the experiment on A498 renal, -71.3% (active); in the experiment with CCRF-CEM leukemia, 8.17% (active); in the experiment on MOLT-4 leukemia, -1.34% (active).

As to `COc1ccc(COc2cc3oc(=O)c4cc(C(C)O)ccc4c3cc2OC)cc1` (centres undefined), the growth with HCT-15 colon was 36.6%; with SNB-75 CNS it was 13.7%; with SNB-19 CNS, 31.9%; with PC-3 prostate it was 53%; with SK-MEL-5 melanoma, 56.3%; in the experiment with UACC-62 melanoma it was 50.4%. Moreover, the growth was 76.3% with LOX IMVI melanoma; 56.3% in the experiment on SK-MEL-28 melanoma; 68.9% in the experiment with EKVX NSCLC; 68.5% in the experiment with SN12C renal; 64.5% in the experiment with UO-31 renal; 73.5% in the experiment on TK-10 renal. Also, the growth with ACHN renal was 48.4%; in the experiment with CAKI-1 renal, 55.9%; in the experiment with A498 renal, 84.6%; in the experiment on CCRF-CEM leukemia it was 77.1%; in the experiment on MOLT-4 leukemia, 54.5%.

Source of the values: PubChem BioAssay (NCI).
